Where “and” joins values, the source holds several entries; their conditions need not be identical. Identical values can stand only once. Screen size: about 5,500 compounds; about 2,000 (36%) were called active. About 18% were inconclusive and are not listed. Rule as the data show it: active = normalized growth mostly below about 0.91 (no sharp cut-off); inconclusive = no clear call, values can overlap the other calls; inactive = mostly above about 0.92. This is one part of the list.
Assay: chemical genetic growth profiling, strain panel (AID 1159580);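 also: tested at 20 µM; growth read once vehicle control cultures reached saturation at 30 °C; 1 = growth at the plate median or of vehicle wells; lower values mean less growth of the strain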
Conditions: S. cerevisiae deletion strains, growth OD

Measured: normalized growth

CC1=C(C(C)O)C2=NC1C=c1[nH]c(c(C)c1C(C)O)=Cc1[nH]c(c(CCC(=O)O)c1C)C=c1[nH]c(c(C)c1CCC(=O)O)=C2 (configuration not stated)
inactive: locus YAL013W, strain DEP1, active compounds read low 0.937 | locus YAL021C, strain ccr4, active compounds read low 0.982 | locus YAL026C, strain drs2, active compounds read low 0.988 | locus YAL030W, strain snc1, active compounds read low 0.995 | locus YBL061C, strain skt5, active compounds read low 0.986 | locus YBR009C, strain hhf1, active compounds read low 0.986 | locus YBR021W, strain FUR4, active compounds read low 0.998 | locus YBR023C, strain chs3, active compounds read low 0.986 | locus YBR171W, strain sec66, active compounds read low 0.994 | locus YBR229C, strain ROT2, active compounds read low 1 | locus YBR231C, strain swc5, active compounds read low 0.988 | locus YBR279W, strain paf1, active compounds read low 1.01 | locus YCL011C, strain gbp2, active compounds read low 0.994 | locus YCL016C, strain dcc1, active compounds read low 0.986 | locus YCL029C, strain bik1, active compounds read low 1.02 | locus YCL061C, strain MRC1, active compounds read low 0.989 | locus YCL069W, strain vba3, active compounds read low 0.99 | locus YCR088W, strain abp1, active compounds read low 0.985 | locus YDL005C, strain med2, active compounds read low 0.995 | locus YDL035C, strain GPR1, active compounds read low 0.976 | locus YDL040C, strain nat1, active compounds read low 0.998 | locus YDL074C, strain BRE1, active compounds read low 0.956 | locus YDL101C, strain DUN1, active compounds read low 0.999 | locus YDL185W, strain tfp1, active compounds read low 1 | locus YDL192W, strain arf1, active compounds read low 0.989 | locus YDR001C, strain nth1, active compounds read low 1 | locus YDR069C, strain doa4, active compounds read low 0.999 | locus YDR101C, strain arx1, active compounds read low 1.01 | locus YDR137W, strain rgp1, active compounds read low 1.04 | locus YDR150W, strain NUM1, active compounds read low 0.997 | locus YDR159W, strain sac3, active compounds read low 0.946 | locus YDR162C, strain NBP2, active compounds read low 0.897 | locus YDR195W, strain ref2 0.935 | locus YDR297W, strain sur2, active compounds read low 0.986 | locus YDR318W, strain mcm21, active compounds read low 1.01 | locus YDR334W, strain swr1, active compounds read low 0.993 | locus YDR335W, strain msn5, active compounds read low 1 | locus YDR388W, active compounds read low 1.02 | locus YDR392W, strain spt3, active compounds read low 0.839 | locus YDR502C, strain sam2, active compounds read low 0.977 | locus YEL003W, strain gim4, active compounds read low 0.977 | locus YEL037C, strain rad23, active compounds read low 1 | locus YEL061C, strain CIN8 (second series), active compounds read low 0.996 | locus YEL061C, strain CIN8, active compounds read low 0.995 | locus YER015W, strain faa2, active compounds read low 1.01 | locus YER016W, strain bim1, active compounds read low 0.989 | locus YER110C, active compounds read low 1.03 | locus YER111C, strain swi4, active compounds read low 0.986 | locus YER155C, strain BEM2 (second series), active compounds read low 0.998 | locus YER155C, strain BEM2, active compounds read low 0.995 | locus YER167W, strain BCK2, active compounds read low 0.96 | locus YFR010W, strain ubp6, active compounds read low 0.999 | locus YGL078C, strain dbp3, active compounds read low 1.03 | locus YGL086W, strain mad1, active compounds read low 0.968 | locus YGL167C, strain pmr1, active compounds read low 0.995 | locus YGL173C, strain kem1, active compounds read low 0.983 | locus YGL227W, strain vid30, active compounds read low 0.993 | locus YGL240W, strain doc1, active compounds read low 0.945 | locus YGL248W, strain PDE1, active compounds read low 1.01 | locus YGL253W, strain hxk2, active compounds read low 1 | locus YGR078C, strain PAC10, active compounds read low 0.984 | locus YGR135W, strain pre9, active compounds read low 0.973 | locus YGR252W, strain gcn5, active compounds read low 1 | locus YHR013C, strain ard1, active compounds read low 0.931 | locus YHR027C, strain rpn1, active compounds read low 1 | locus YHR030C, strain SLT2, active compounds read low 1.01 and 1.06 | locus YHR079C, strain IRE1 (second series), active compounds read low 1.01 | locus YHR079C, strain IRE1, active compounds read low 1.05 | locus YHR094C, strain hxt1, active compounds read low 1.02 | locus YHR129C, strain ARP1, active compounds read low 1 | locus YHR142W, strain chs7, active compounds read low 1.01 | locus YHR200W, strain rpn10, active compounds read low 0.986 | locus YIL066C, strain RNR3, active compounds read low 0.98 | locus YIL073C, strain SPO22, active compounds read low 1.12 | locus YIL125W, strain kgd1, active compounds read low 1.02 | locus YIR030C, strain dcg1, active compounds read low 1.01 | locus YJL092W, strain hpr5, active compounds read low 0.992 | locus YJL095W, strain BCK1 (second series), active compounds read low 0.994 | locus YJL095W, strain BCK1, active compounds read low 0.982 and 1.06 | locus YJL115W, strain asf1, active compounds read low 0.977 | locus YJL129C, strain trk1, active compounds read low 0.949 | locus YJL134W, strain LCB3, active compounds read low 1 | locus YJL154C, strain vps35, active compounds read low 0.995 | locus YJL164C, strain tpk1, active compounds read low 0.986 | locus YJL166W, strain qcr8, active compounds read low 0.966 | locus YJL168C, strain set2, active compounds read low 1 | locus YJL187C, strain SWE1 (second series), active compounds read low 1

Reference: PubChem BioAssay AID1159580 (chemical genetic matrix, 2015)
